# “And” between values parts separate entries of the source, which are not always exact repeats. Equal entries are not always repeated. The source made the active and inactive calls. The calls were made as follows: active = hit-call score of the fitted dose curve at least 0.9, where 1 is the maximum; inactive = score below 0.9.
# Test: BSK_hDFCGF_SRB: Viability Assessment in the BioMAP Diversity Plus: hDFCGF Assay (AID 2283061);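 also: cells exposed to compound for 24 h before the read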
# Details: primary human foreskin fibroblasts
# Experimental: BSK_hDFCGF is a cell-based, multiplexed-readout assay that uses foreskin fibroblast, a human skin primary cell, with measurements taken at 24 hours after chemical dosing in a 96-well plate.BSK_hDFCGF_SRB is an assay component measured in the BSK_hDFCGF assay. It measures 0.1% sulforhodamine related to cell death using Sulforhodamine staining technology.Data from the assay component BSK_hDFCGF_SRB was analyzed into 1 assay endpoint. This assay endpoint, BSK_hDFCGF_SRB, was analyzed with bidirectional fitting relative to DMSO as the negative control and baseline of activity. Using a type of viability reporter, gain or loss-of-signal activity can be used to understand changes in the signaling. Furthermore, this assay endpoint can be referred to as a primary readout, because this assay has produced multiple assay endpoints where this one serves a signaling function. To generalize the intended target to other relatable targets, this assay endpoint is annotated to the cell morphology intended target family, where the subfamily is cell conformation.
# The levels of cell surface (or secreted, indicated by the prefix "s") biomarker endpoints were measured by ELISA. Overt cytotoxicity to cells in confluent adherent cultures (all systems other than the BT system) was assessed by measuring total protein levels using sulforhodamine B (SRB) staining in parallel cultures at the time of biomarker measurements, indicated as SRB endpoints. For proliferation assays for adherent cell types, individual cell types are cultured at sub-confluence and relative cell numbers quantified by SRB staining at time points optimized for each system (48 h: 3C and CASM3C systems; 72 h: BT and HDF3CGF systems; 96 h: SAg system). SRB was performed by staining cells with 0.1% SRB after fixation with 10% TCA and reading wells at 560 nm.Viability and proliferation of PBMC (T cells) was quantified by Alamar Blue reduction for the SAg and BT systems. For PBMC viability (referred to as PBMC Cytotoxicity within the assay endpoint names), cells were plated (75,000/well in a 96-well plate) and then chemical samples added for 1 h before addition of activators, SEB and TSST-1 (20 ng/mL final concentration each). Cells were incubated for 90 h. Then, Alamar Blue (20 uL/well) (Invitrogen, Cat DAL1100) was added for 6 h, and the plates were read with a fluorescence microplate reader at 546/580 nm (excitation/emission). For PBMC proliferation, cells were plated and activated as above but incubated for only 16 h prior to addition of Alamar Blue. Plates were read after 6 h.
SMILES,outcome,AC50
CCOP(=S)(OCC)SCn1c(=O)oc2cc(Cl)ccc21,inactive,
O=C(O)c1nc(Cl)ccc1Cl,inactive,
CCNc1nc(Cl)nc(NC(C)C)n1,inactive,
COP(N)(=O)SC (stereo not given),inactive,
COc1ccc(C(c2ccc(OC)cc2)C(Cl)(Cl)Cl)cc1,,11 µM (active)
N#Cc1cc(Br)c(O)c(Br)c1,inactive,
CCOC(=O)C(Cl)Cc1cc(-n2nc(C)n(C(F)F)c2=O)c(F)cc1Cl (stereo not given),inactive,
CC1=C(C(=O)Nc2ccccc2)SCCO1,inactive,
CCCCNC(=O)OCC#CI,,12.4 µM (active) and 3.49 µM (active)
C#CCOS(=O)OC1CCCCC1Oc1ccc(C(C)(C)C)cc1 (stereo not given),,3.73 µM (active)
Fc1ccc(Oc2ccnc3cc(Cl)cc(Cl)c23)cc1,,15.3 µM (active)
CN(C)C(=S)SSC(=S)N(C)C,,4.96 µM (active)
Cc1ccc(-c2c(Cl)nc(C#N)n2S(=O)(=O)N(C)C)cc1,,14.5 µM (active)
CC(C)(C)c1ccc(CSc2cnn(C(C)(C)C)c(=O)c2Cl)cc1,inactive,
O=C(Nc1ccccc1)Nc1ccnc(Cl)c1,inactive,
CON(C)C(=O)Nc1ccc(Cl)c(Cl)c1,inactive,
CCON=C(CC)C1=C(O)CC(c2c(C)cc(C)cc2C)CC1=O (stereo not given),inactive,
CO/C=C(/C(=O)OC)c1ccccc1Oc1cc(Oc2ccccc2C#N)ncn1,inactive,
CCOc1cc(Oc2ccc(C(F)(F)F)cc2Cl)ccc1[N+](=O)[O-],inactive,
CCOC(=O)CC(SP(=S)(OC)OC)C(=O)OCC (stereo not given),inactive,

SMILES,outcome,AC50
O=C(O)COc1nc(Cl)c(Cl)cc1Cl,inactive,
CCCCOC(=O)c1ccccc1C(=O)OCCCC,inactive,
CC(C)Oc1cc(-n2nc(C(C)(C)C)oc2=O)c(Cl)cc1Cl,,28.6 µM (active)
CCc1nn(C)c(C(=O)NCc2ccc(C(C)(C)C)cc2)c1Cl,,27.5 µM (active)
Cc1cc(Cl)ccc1OCC(=O)O,inactive,
N#Cc1nn(-c2c(Cl)cc(C(F)(F)F)cc2Cl)c(N)c1S(=O)C(F)(F)F (stereo not given),inactive,
CCNc1nc(Cl)nc(NCC)n1,inactive,
COC(=O)C=C(C)OP(=O)(OC)OC,inactive,
COC(=O)c1ccccc1C(=O)OC,inactive,
C=CCC1=C(C)C(OC(=O)C2C(C=C(C)C)C2(C)C)CC1=O (stereo not given),,32.4 µM (active) [middle of 4 runs]
COC(=O)C(C)Oc1ccc(Oc2ccc(Cl)cc2Cl)cc1 (stereo not given),inactive,
C=CCC1=C(C)[C@@H](OC(=O)[C@@H]2[C@@H](C=C(C)C)C2(C)C)CC1=O,,34.9 µM (active)
CC(C)C1(C)N=C(c2nc3ccccc3cc2C(=O)O)NC1=O (stereo not given),inactive,
Cc1c(F)c(F)c(COC(=O)C2C(/C=C(\Cl)C(F)(F)F)C2(C)C)c(F)c1F (stereo not given),inactive,
CCCC1COC(Cn2cncn2)(c2ccc(Cl)cc2Cl)O1 (stereo not given),inactive,
CCCCC(CC)COC(=O)c1ccccc1C(=O)OCC(CC)CCCC (stereo not given),inactive,
OC(c1ccc(Cl)cc1)(c1cncnc1)c1ccccc1Cl (stereo not given),inactive,
COc1nc(NC(C)C)nc(NC(C)C)n1,inactive,
CS/C(C)=N/OC(=O)N(C)SN(C)C(=O)O/N=C(\C)SC,,11.7 µM (active)
COP(=S)(OC)Oc1nc(Cl)c(Cl)cc1Cl,inactive,
